Among all 360,000 compounds or so, about 3,700 (1%) were called active. About 2% were inconclusive and are not listed.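 The calls were made as follows: active = normalized GFP-positive differentiation at or above the plate's own cutoff, the solvent-only control mean plus 3 SD; inconclusive = no clear call, values can overlap the other calls; inactive = the rest.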 For the sample, actives were picked, then their nearest neighbours and some compounds at random. Where a SMILES comes first, the peptide text is derived from it. The star is where a group is joined. OPac = O=C(CO*)c1ccccc1; Bz = O=C(c1ccccc1)*

GFP+ MAC1+ double positive, outcome and normalized GFP-positive differentiation data for 42 compounds are collected here from PubChem BioAssay AID624256 (NMMLSC, 2012).

The experiment in a line: induction of myeloid progenitor differentiation, primary screen, cell-based, flow cytometry, MLPCN library (AID 624256).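 As to GFP+ MAC1+ double positive: cells exposed to compound for four days before flow analysis.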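 As to normalized GFP-positive differentiation: cells exposed to compound for four days before flow analysis; 0% = DMSO wells and 100% = fulvestrant positive control at 5 µM.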 Conditions: ER-HoxA9 myeloid progenitors, lysozyme-GFP differentiation, at 10 µM; GFP+ MAC1+ double positive: measured here: differentiation confirmed by MAC1 staining, stronger effect = higher value; normalized GFP-positive differentiation: stronger effect = higher value.
For the compound `CCOC(=O)[C@]12CCCC=C1N(CCC1=CCCCC1)C(=O)[C@H](CC(=O)N1CCOCC1)C2`, the GFP+ MAC1+ double positive was 4.8% and the outcome was inactive.

With `CCCc1nc2ccccc2n1C(C)C(=O)NC(C)(C)C` (centres undefined), the GFP+ MAC1+ double positive stood at 3.7% and the compound was classed as inactive.

`Cc1cccc(-c2cnc(C(O)c3ccc4ccccc4c3)[nH]2)c1` (centres undefined): the GFP+ MAC1+ double positive turned out to be 0.2% and the call was inactive.

For the compound `CC#CC[N+](C)(C)CCCCCC`, the GFP+ MAC1+ double positive was 1.6% and the normalized GFP-positive differentiation was 19.3% (active).

As to `O=C1CCNCCN1[C@H](CO)Cc1ccccc1`, the GFP+ MAC1+ double positive came out at 1.1% and the outcome was inactive.

As to `CCOC(=O)C1=C(CN2CCc3ccccc32)NC(=O)NC1c1ccc(Cl)cc1` (centres undefined), the GFP+ MAC1+ double positive was found to be 3.7% and the call was inactive.

As to `COc1ccc(N(CC(=O)N2CCCCCC2)S(=O)(=O)c2ccccc2)cc1`, the GFP+ MAC1+ double positive amounted to 2.2% and the call was inactive.

For the compound `CCc1nc2ccc(C(=O)NC3CCN(Cc4ccccc4)CC3)cn2c1N(CC)CCOC`, the GFP+ MAC1+ double positive turned out to be 1.3% and the outcome was inactive.

For `CCNC(=O)c1cc2c(c(-c3cccc(-c4cncnc4)c3)n1)[C@H](CCO)N(C(C)=O)C2`, the GFP+ MAC1+ double positive stood at 0.5% and the call was inactive.

Take `COc1ccc(N(CCC#N)S(=O)(=O)c2ccc(Cl)cc2)cc1`: the GFP+ MAC1+ double positive is 6.2% and the normalized GFP-positive differentiation was 17% (active).

For the compound `O=C(CNC(=O)c1ccccc1)NCC(=O)OCC(=O)c1ccccc1` (Bz-Gly-Gly-OPac), the GFP+ MAC1+ double positive was determined as 0.2% and the call was inactive.

For `COc1ccc(-c2csc3ncnc(N4CCN(S(=O)(=O)c5ccccc5C#N)CC4)c23)cc1`, the GFP+ MAC1+ double positive came out at 1.7% and the result was inactive.

For `O=C(c1ccc(C(F)(F)F)cc1)N1CCC(=O)N([C@H](COCc2ccccc2)Cc2ccccc2)CC1`, the GFP+ MAC1+ double positive came to 0.6% and the call was inactive.

`COc1ccc(CN(Cc2ccc(OC)cc2)C(=O)c2cccs2)cc1`: the GFP+ MAC1+ double positive stood at 0.3% and the outcome was inactive.

In the case of `COCCCn1c(=O)/c(=C/c2ccccc2OC(C)C)s/c1=C(\C#N)C(=O)Nc1ccc(C(=O)O)cc1`, the GFP+ MAC1+ double positive was determined as 2.8% and the normalized GFP-positive differentiation is 20.2% (active).

For the compound `Cc1ccc(CNC(=O)CN2CCN(Cc3ccc(Cl)cc3)C2=O)cc1`, the GFP+ MAC1+ double positive was 1% and the compound was classed as inactive.

For the compound `Cn1c(C(=O)NCCCN2CCN(c3cccc(Cl)c3)CC2)cc2c(=O)n(C)c3ccccc3c21`, the GFP+ MAC1+ double positive is 11.3% and the normalized GFP-positive differentiation is 36.1% (active).

In the case of `O=C(O)Cc1ccc(-c2ccccc2)cc1`, the GFP+ MAC1+ double positive was 2.6% and the normalized GFP-positive differentiation was 92.4% (active).

`C#Cc1ccc(NC(=O)C2(C)CCN2C(=O)Cc2ccc(-c3ccccc3)cc2)cc1` (centres undefined): the GFP+ MAC1+ double positive amounted to 0.8% and the result was inactive.

As for `CC(C)n1cnc2c(NCc3ccccc3)cc(OCC3CCN(C)CC3)cc21`, the GFP+ MAC1+ double positive is 8.3% and the normalized GFP-positive differentiation was 28.4% (active).

For the compound `CCOC(=O)C1=C(CN2CCc3ccccc32)NC(=O)NC1c1cc(C)ccc1C` (centres undefined), the GFP+ MAC1+ double positive was found to be 0.5% and the outcome was inactive.

For `CCOC(=O)CC(=O)CSc1nc(-c2ccccc2)cc(-c2ccc(Cl)cc2)c1C#N`, the GFP+ MAC1+ double positive was 26.9% and the normalized GFP-positive differentiation was 14.9% (active).

Take `CCCc1nc(NCc2ccc3c(c2)OCO3)c2nnn(Cc3ccccc3Cl)c2n1`: the GFP+ MAC1+ double positive turned out to be 0.8% and the compound was classed as inactive.

With `CCC(c1nc2ccccc2[nH]1)n1c(=O)c(-c2cccs2)nc2ccccc21` (centres undefined), the GFP+ MAC1+ double positive was 2.5% and the compound was classed as inactive.

Regarding `O=C(COC(=O)c1ccc(O)cc1O)NC(=O)c1ccccc1`, the GFP+ MAC1+ double positive was 0% and the compound was called inactive.

In the case of `Cc1cc(Cl)ccc1-c1nc(NCCN(C)C)nc2ccsc12`, the GFP+ MAC1+ double positive came out at 1.3% and the outcome was inactive.

`O=C(Nc1ccc(Cl)cc1)c1csc([C@H]2C[C@H](O)[C@@H](CO)O2)n1`: the GFP+ MAC1+ double positive was 0.4% and the call was inactive.

For `CCOC(=O)c1ccc(-c2ccc3ncnc(N(C)Cc4sccc4C)c3c2)o1`, the GFP+ MAC1+ double positive came out at 2% and the call was inactive.

For `O=C1Nc2ccccc2NC(c2ccc3c(c2)OCO3)=C1N(Cc1ccc(F)cc1)C(=O)c1ccco1`, the GFP+ MAC1+ double positive amounted to 0.3% and the compound was classed as inactive.

On to `O=C1C(Sc2cccc(F)c2)=C[C@@]2(O)CC[C@@H](O)[C@]1(Sc1cccc(F)c1)[C@H]2O`, for which the GFP+ MAC1+ double positive amounted to 2% and the call was inactive.

`CSc1ncccc1C(=O)NCc1ccccc1Cl`: the GFP+ MAC1+ double positive amounted to 0.9% and the result was inactive.

Turning to `COc1ccc(C2CC(c3cccc(OC)c3)=NN2c2ccc(S(N)(=O)=O)cc2)cc1` (centres undefined), the GFP+ MAC1+ double positive is 8.9% and the normalized GFP-positive differentiation was 14.9% (active).

Regarding `C=CCC[C@H](CCCCC)OC(=O)/C=C/[C@H](O)[C@@H](O)C[C@@H](O)CC=C`, the GFP+ MAC1+ double positive was determined as 1.1% and the compound was classed as inactive.

In the case of `O=C(Nc1ccc(S(=O)(=O)NCC2CCCO2)cc1)c1ccc(F)cc1` (centres undefined), the GFP+ MAC1+ double positive came out at 0.4% and the compound was classed as inactive.

Take `CCOC(=O)[C@]12CCCC=C1N(CCC1=CCCCC1)C(=O)[C@H](CC(=O)NCCCCc1ccccc1)C2`: the GFP+ MAC1+ double positive turned out to be 2.2% and the compound was called inactive.

Consider `Cc1ccc(NC(=O)CCN2C(=O)c3ccccc3C2=O)cc1C`, for which the GFP+ MAC1+ double positive is 0.6% and the outcome was inactive.

In the case of `Cc1ccc(Cc2c(-c3ccco3)nc3ccc(Cl)cn23)cc1`, the GFP+ MAC1+ double positive turned out to be 0.7% and the result was inactive.

Turning to `COCCNC(=O)C1CCCN(Cc2ccccc2Cl)CC1` (centres undefined), the GFP+ MAC1+ double positive came out at 0.5% and the compound was called inactive.

Consider `Cc1ccc(N2C(=O)c3ccccc3C2(O)c2ncc[nH]2)cc1` (centres undefined), for which the GFP+ MAC1+ double positive worked out at 1.1% and the call was inactive.

With `O=C(NCc1ccccc1Cl)C(=O)NCC1CCCN1S(=O)(=O)c1cccs1` (centres undefined), the GFP+ MAC1+ double positive is 0.7% and the call was inactive.

Turning to `CC(C)(O)C#Cc1ccc(CNC[C@H]2O[C@@H](n3cnc4c(=O)[nH]c(N)nc43)[C@H](O)[C@@H]2O)s1`, the GFP+ MAC1+ double positive came to 0.8% and the compound was called inactive.

`Cc1ccc2nc(-c3ccccc3)c(CC3CCCCC3)n2c1`: the GFP+ MAC1+ double positive was found to be 0.3% and the call was inactive.
